# Bioassay records deposited in PubChem by National Center for Advancing Translational Sciences (NCATS).
# Shown are actives, neighbours in structure and some others; about 7.4% of the full set was active somewhere.
# ELG1 genotoxic – induces genotoxicity in HEK293T cells with luciferase-tagged ELG1; HEK293T ELG1-luciferase reporter, luminescence, 16 h; 330,000 compounds, 1.3% hits; Potency, µM (series often up to 46 µM), without a hit: at the top dose activity change, positive = activation, hits mostly activators; further: % of control where 0% means no effect; nearly all actives have a fitted effect of over 60% in size
#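 HEK293T cells expressing luciferase-tagged ELG1 were exposed to compound or DMSO vehicle for 16 hr at 37 °C and 5% CO2. Luciferase activity was then measured with ONE-Glo after 30 min at room temperature.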
# FLuc counter – counter-screen for miR-21 project: firefly luciferase inhibitors or activators; P08659; Potency, µM (series often up to 57.5 µM), inactives show at the highest dose activity change, negative = inhibition, usual class: inhibitors; purified FLuc, Km substrates, luminescence inhibition; AID 588342; 360,000 compounds, 6.9% hits;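 further: plate controls were vehicle for no effect and reference inhibitor for full effect; nearly all actives have a fitted effect of over 55% in size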
# Target sequence (P08659 whole entry, looked up): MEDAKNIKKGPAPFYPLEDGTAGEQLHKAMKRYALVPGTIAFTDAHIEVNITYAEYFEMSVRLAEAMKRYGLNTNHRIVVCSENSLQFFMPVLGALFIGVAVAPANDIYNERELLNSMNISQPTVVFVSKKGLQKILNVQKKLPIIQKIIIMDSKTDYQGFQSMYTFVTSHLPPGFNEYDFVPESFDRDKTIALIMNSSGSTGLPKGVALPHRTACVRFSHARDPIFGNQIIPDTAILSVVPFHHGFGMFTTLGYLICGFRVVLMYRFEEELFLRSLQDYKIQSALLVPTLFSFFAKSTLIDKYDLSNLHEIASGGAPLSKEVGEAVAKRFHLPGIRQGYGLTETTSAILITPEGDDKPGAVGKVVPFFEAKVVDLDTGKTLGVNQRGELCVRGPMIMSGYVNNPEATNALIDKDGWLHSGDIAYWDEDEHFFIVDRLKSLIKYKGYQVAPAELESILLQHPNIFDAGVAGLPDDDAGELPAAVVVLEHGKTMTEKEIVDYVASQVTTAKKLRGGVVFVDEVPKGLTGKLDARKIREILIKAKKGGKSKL
#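 Purified P. pyralis luciferase (10nM final) with 10uM D-luciferin and 10uM ATP (Km levels) in 50mM Tris acetate pH 7.5, 10mM Mg acetate, 0.01% Tween-20, 0.05% BSA; qHTS 6-point titration, ~60 µM downward; luminescence read.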
# Luc counter – Kinase-Glo luciferase inhibition (counter-screen) | Q27757 | Kinase-Glo luciferase, ATP luminescence, 8 min | Potency, µM (titrated, usually from 38.3 µM), inactives show top-dose activity change, negative = inhibition, hits mostly inhibitors | 200,000 compounds, 0.28% hits; further: on the % scale 0 is the no-effect control and ±100 the full control effect; nearly all actives have a fitted effect of over 60% in size
#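 Inhibition of Kinase-Glo luciferase light generation was assessed at 10 uM ATP in pH 7.2 imidazole buffer, with luminescence measured after eight minutes at ambient temperature.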
# NPC1 promoter act – activators of NPC1 promoter. AID 485313. Potency, µM (titrated, usually from 9.22 µM), for the others: top-dose activation, actives largely listed as activators. Huh7 NPC1 promoter luciferase reporter, 24 h. 320,000 compounds, 2.4% hits; further: % of control where 0% means no effect; nearly all actives have a fitted effect of over 60% in size
#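 Luminescence from an NPC1 promoter-driven luciferase reporter in stably transfected Huh7 cells was measured after 24 h compound treatment at 37 °C, followed by 10 min ambient incubation with luciferase detection reagent.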
# SMN2 splice up – SMN2 splice variant enhancement | HEK293 SMN2-luciferase splicing reporter, luminescence, 30-36 h | Potency, µM (series often up to 46.1 µM), inactives show at the highest dose activity change, positive = activation, usual class: activators | 210,000 compounds, 2.8% hits | AID 1458; further: % of control where 0% means no effect; nearly all actives have a fitted effect of over 55% in size
#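 HEK293 cells carry an SMN2 […]–luciferase reporter in which exon 7 inclusion puts luciferase in frame. Cells were plated 10-12 h before compound addition, then incubated 30-36 h at 37C. ONE-Glo luminescence was read; sodium butyrate at 4.5 mM final served as control.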
# Rab9 promoter act – activates the Rab9 promoter. Huh7 Rab9 promoter-luciferase reporter, luminescence, 24 h. Potency, µM (series often up to 9.22 µM), without a hit: at the top dose activation, negative = inhibition, usual class: activators. 320,000 compounds, 2.8% hits; further: % of control where 0% means no effect; nearly all actives have a fitted effect of over 60% in size
#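 Promoter activation is measured as luciferase luminescence in Huh7 cells stably transfected with a Rab9 promoter–luciferase construct, following 24 h compound exposure at 37 °C and 10 min reagent incubation at ambient temperature.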
# * = called active by the depositor; ? = inconclusive; . = not tested or not shown; [ ] = remark or other dose. The call rests on the fitted dose curve; in most records, active means well fitted curve in the direction sought with a large enough effect; inconclusive means small, poorly fitted or top-dose-only effect, or another doubt; inactive means no such curve, though single readings can be large; an effect the other way counts as inactive or inconclusive. Potency means the concentration at half of the fitted maximal effect.
SMILES,ELG1 genotoxic,FLuc counter,Luc counter,NPC1 promoter act,SMN2 splice up,Rab9 promoter act
CC1(C(=O)NCc2ccc(F)cc2)Oc2ccccc2NC1=O (centres undefined),-2%,-3%,1%,12%,-4%,0%
CCS(=O)(=O)c1c(Nc2ccc(F)c(Cl)c2)sc(C(=O)c2ccccc2)c1N,.,-1%,.,.,6%,.
CCOc1ccc(C(=O)NCCN2CCCCC2)c(OCC)c1,0%,2%,.,-6%,.,-3%
O=C(NC12CC3CC(CC(C3)C1)C2)c1cccnc1,1%,6%,-7%,3%,-7%,0%
C=CCOc1ccc(/C=N/Nc2ccccn2)cc1OC,?,5.4µM*,-8%,3.5µM*,11µM*,?
CC1CCN(c2nc3ccccc3nc2C(F)(F)F)CC1,.,1%,.,.,.,.
COc1ccc(OCCOCCOc2ccc(C)cc2[N+](=O)[O-])cc1,0%,?,1%,0%,2%,-6%
CCc1ccc2oc(-c3cc(NC(=O)c4cc(OC)c(OC)c(OC)c4)ccc3O)nc2c1,.,3.8µM*,.,.,-7%,.
COc1ccc(OCCn2nnc3sc4c(c3c2=O)CCCC4)cc1,.,-4%,.,.,-6%,.
COc1cc(Nc2nc(-c3ccccc3)c3cc(C)ccc3n2)cc(OC)c1OC,-2%,17µM*,-2%,-4%,15%,2%
Cc1c(C(=O)Nc2nnc(C3CC3)s2)oc2ccccc12,?,4.8µM*,.,3.5µM*,.,2.2µM*
COc1cccc2c1OCC/C2=N\NC(=O)COc1ccccc1C,9%,6.7µM*,-3%,9%,17%,1%
COCCn1c(SCC(=O)N2CCC(C)CC2)nc2ccccc2c1=O,-1%,0%,3%,-3%,-12%,5%
CC(C)(C)OC(=O)N/N=C\c1cccnc1,-13%,11µM*,-10%,21%,.,?
Cc1cc(OCC(=O)Nc2ccc3c(c2)OCCO3)ccc1Cl,17%,19µM*,-2%,1%,-9%,4%
O=c1cc(-c2ccccc2)[nH]c2nc3ccccc3n12,2.3µM*,0.95µM*,13µM*,3.5µM*,4µM*,2µM*
Cc1c(C(=O)Nc2ccc3c(c2)OCCO3)cnn1C,3.7µM*,11µM*,.,?,.,?
CCC(=O)/C=C/C1C(C)=CCCC1(C)C (centres undefined),.,.,.,.,1%,.
Cc1[nH]n(-c2ccccc2)c(=O)c1N=Nc1ccc(Cl)cc1,-2%,-19%,.,23%,.,13%
CC(C)C(=O)Nc1ccc(C(=O)Nc2nnc(C(C)C)s2)cc1,12%,?,-1%,23%,.,?
O=C(Nc1cccnc1)c1ccc(Cl)c(S(=O)(=O)N2CCCCC2)c1,-1%,2%,.,0%,.,-3%
Cc1cc(NC(=O)c2cccnc2Cl)ccc1NC(=O)c1cc2ccccc2o1,-21%,-6%,.,-4%,.,-5%
Cc1ccc(/C(N)=N/OC(=O)C23CC4CC(CC(C4)C2)C3)cc1,4%,9.5µM*,1%,24%,-15%,?
Clc1cc(NCc2cccs2)ccc1N1CCOCC1,18µM*,?,2%,?,?,?
COc1ccccc1C(=O)Nc1nnc(-c2ccccc2)s1,?,13µM*,.,?,.,17%
SMILES,ELG1 genotoxic,FLuc counter,Luc counter,NPC1 promoter act,SMN2 splice up,Rab9 promoter act
Cc1ccc(-c2cc(C(F)(F)F)n3ncc(-c4ccccc4)c3n2)cc1,.,0%,.,.,12%,.
COC(=O)C(=N/Nc1ccccc1C(=O)OC)/C(C)=N/O,-2%,3%,.,0%,.,-2%
COC1CCC(C(=O)c2ccc3nc4c(cc3c2)CCCO4)CC1 (centres undefined),.,.,0%,.,13µM*,.
O=C(Nc1ccc(-c2cn3ccsc3n2)cc1)C1COc2ccccc2O1 (centres undefined),-1%,27µM*,-3%,?,9%,3.2µM*
CNC(=O)c1cc2cc(OC)ccc2oc1=N,2%,-17%,-4%,-7%,-13%,0%
CCSc1ncc(Cl)c(C(=O)Nc2nc3ccc(OC)cc3s2)n1,.,-7%,.,.,-4%,.
COc1ccc2c(c1)CCc1c(C(=O)N3CCOCC3)noc1-2,12µM*,11µM*,-2%,4µM*,13µM*,3.2µM*
O=C(Cc1n[nH]c(=O)c2ccccc12)OCC(=O)c1ccc(F)cc1,0%,4%,.,-2%,.,1%
Fc1cccc(Cl)c1/C=C/c1cnc2ccccc2n1,0.52µM*,0.13µM*,.,?,.,4µM*
COc1cc(OC)cc(-c2cc3cc4c(cc3cn2)OCO4)c1,4.1µM*,.,.,.,.,.
CCN(CC)C(=O)c1ccc(COc2ccccc2Cl)cc1,?,?,6%,4%,-40%,0%
O=C(CSc1nnc(NC(=O)c2cccc(Br)c2)s1)NCC1CCCO1 (centres undefined),?,8.5µM*,.,?,.,.
O=C(COC(=O)C1CC1)Nc1ccc(OC(F)F)cc1,10%,?,-2%,0%,-6%,0%
C/C(CC(=O)Nc1cc(C)ccn1)=N\NC(=O)c1cccc(C)c1,-13%,-17%,-4%,6%,3%,-6%
COc1ccc(C(=O)NCCc2nnc(SCC(=O)Nc3ccccc3F)n2C)cc1,8%,?,-1%,8%,30%,8%
Cc1cccc(C(=O)Nc2ccn(C)n2)c1,?,?,.,?,.,2.5µM*
O=C(CSc1nnc(-c2cccnc2)o1)Nc1ccccn1,7.3µM*,0%,-2%,3.2µM*,13µM*,4µM*
Nc1c(-c2cccc(Cl)c2)cnn1-c1cccc(C(F)(F)F)c1,-3%,?,-1%,2%,-27%,9%
C=CCc1cccc(/C=N/c2nc3ccccc3n2CC)c1O,1%,2%,2%,0%,-11%,1%
N#C/C(=C/c1ccco1)c1nc2ccccc2s1,16µM*,1.9µM*,?,18%,?,3.5µM*
Cc1cccc(SCC(=O)Nc2ccccc2[N+](=O)[O-])c1,5%,-12%,2%,-2%,.,4%
COc1ccc2nc(NC(=O)CSc3nnc(N)s3)sc2c1,16%,?,0%,?,10µM*,2µM*
